Source: paper PMC7862700, “An all-to-all approach to the identification of sequence-specific readers for epigenetic DNA modifications on cytosine”

Columns and labels:
Assay in all cases: DAPPL (digital affinity profiling via proximity ligation, sequencing); 10 mM Tris-HCl pH 7.5, 50 mM NaCl, 1 mM DTT, 4% glycerol, room temperature, 30 min; GST-TFs on glutathione beads, 16-mer random dsDNA library, 0.1% formaldehyde crosslink after washing; high values mean tight binding
Conditions in all cases: protein: recombinant; tags: N-terminal GST; dsDNA, one strand shown
FEV = target: T1, FEV (Homo sapiens, UniProt Q99581 1-238)
T1 sequence: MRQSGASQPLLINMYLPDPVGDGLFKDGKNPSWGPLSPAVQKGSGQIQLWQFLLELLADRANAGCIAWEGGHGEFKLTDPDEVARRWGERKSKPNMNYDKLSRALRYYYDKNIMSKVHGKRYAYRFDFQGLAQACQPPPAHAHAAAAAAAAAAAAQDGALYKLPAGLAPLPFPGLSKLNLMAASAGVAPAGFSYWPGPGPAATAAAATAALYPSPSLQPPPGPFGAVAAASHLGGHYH
How it was run: (§1)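 Yeast served to express human transcription factors as GST fusions, which were then captured on glutathione beads and labelled with DNA barcodes. Pooled with a tag-only sample, they were incubated with 200 nmole of a 16-mer random double-stranded DNA library for 30 min at room temperature in Tris/NaCl/DTT/glycerol buffer, washed, crosslinked with 0.1% formaldehyde, ligated by proximity, amplified by PCR and sequenced. Dividing each hexamer's read frequency for a factor by its frequency for the tag-only sample gives the binding signal.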

ETV5 = ETV5 (Homo sapiens, UniProt P41161 1-510)
How it was run: as §1

SPIC = target: T2, SPIC (Homo sapiens, UniProt Q8N5J4 1-248)
T2 sequence: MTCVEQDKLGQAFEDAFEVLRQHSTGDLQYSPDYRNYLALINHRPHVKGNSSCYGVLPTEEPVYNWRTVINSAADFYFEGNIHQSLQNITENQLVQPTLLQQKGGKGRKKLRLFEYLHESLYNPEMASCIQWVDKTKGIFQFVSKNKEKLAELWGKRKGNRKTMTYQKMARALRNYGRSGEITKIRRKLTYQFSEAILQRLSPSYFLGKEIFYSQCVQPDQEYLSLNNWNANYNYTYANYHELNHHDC
How it was run: as §1

ELF4 = ELF4 (Homo sapiens, UniProt Q99607 1-663)
How it was run: as §1

ELK4 = target: T3, ELK4 (Homo sapiens, UniProt P28324-2 1-405)
T3 sequence: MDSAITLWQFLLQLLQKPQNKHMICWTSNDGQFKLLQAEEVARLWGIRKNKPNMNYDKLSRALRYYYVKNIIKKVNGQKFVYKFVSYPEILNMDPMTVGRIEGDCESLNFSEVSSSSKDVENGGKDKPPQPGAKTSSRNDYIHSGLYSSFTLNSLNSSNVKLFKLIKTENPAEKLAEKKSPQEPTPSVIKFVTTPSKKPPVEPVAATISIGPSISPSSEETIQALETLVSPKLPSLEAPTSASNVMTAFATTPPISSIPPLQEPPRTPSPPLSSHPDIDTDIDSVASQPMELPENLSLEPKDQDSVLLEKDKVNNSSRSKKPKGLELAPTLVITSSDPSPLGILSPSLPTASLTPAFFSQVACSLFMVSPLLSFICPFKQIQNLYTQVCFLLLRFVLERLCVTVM
How it was run: as §1

ETV2 = target: T4, ETV2 (Homo sapiens, UniProt O00321 1-342)
T4 sequence: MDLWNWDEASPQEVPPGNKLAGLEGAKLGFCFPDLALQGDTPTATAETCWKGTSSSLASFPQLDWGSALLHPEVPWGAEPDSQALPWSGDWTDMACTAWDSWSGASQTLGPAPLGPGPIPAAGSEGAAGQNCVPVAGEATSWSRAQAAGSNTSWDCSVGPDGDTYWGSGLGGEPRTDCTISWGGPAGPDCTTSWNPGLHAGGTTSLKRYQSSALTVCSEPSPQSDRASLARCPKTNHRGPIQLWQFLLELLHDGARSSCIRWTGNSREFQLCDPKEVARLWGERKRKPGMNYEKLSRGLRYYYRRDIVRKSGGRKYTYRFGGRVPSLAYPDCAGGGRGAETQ
How it was run: as §1

ELF3 = target: T5, ELF3 (Homo sapiens, UniProt P78545 1-371)
T5 sequence: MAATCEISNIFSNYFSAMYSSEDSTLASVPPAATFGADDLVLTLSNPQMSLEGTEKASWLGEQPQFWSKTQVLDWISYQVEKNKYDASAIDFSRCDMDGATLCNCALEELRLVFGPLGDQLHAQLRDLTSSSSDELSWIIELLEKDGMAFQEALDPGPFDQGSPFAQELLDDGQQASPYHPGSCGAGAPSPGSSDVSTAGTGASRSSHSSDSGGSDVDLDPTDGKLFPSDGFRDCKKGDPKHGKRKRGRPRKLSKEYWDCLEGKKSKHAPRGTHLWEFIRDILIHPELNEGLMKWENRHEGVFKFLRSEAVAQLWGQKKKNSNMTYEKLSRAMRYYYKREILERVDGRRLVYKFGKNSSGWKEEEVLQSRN
How it was run: as §1

ERF = target: T6, ERF (Homo sapiens, UniProt P50548 1-548)
T6 sequence: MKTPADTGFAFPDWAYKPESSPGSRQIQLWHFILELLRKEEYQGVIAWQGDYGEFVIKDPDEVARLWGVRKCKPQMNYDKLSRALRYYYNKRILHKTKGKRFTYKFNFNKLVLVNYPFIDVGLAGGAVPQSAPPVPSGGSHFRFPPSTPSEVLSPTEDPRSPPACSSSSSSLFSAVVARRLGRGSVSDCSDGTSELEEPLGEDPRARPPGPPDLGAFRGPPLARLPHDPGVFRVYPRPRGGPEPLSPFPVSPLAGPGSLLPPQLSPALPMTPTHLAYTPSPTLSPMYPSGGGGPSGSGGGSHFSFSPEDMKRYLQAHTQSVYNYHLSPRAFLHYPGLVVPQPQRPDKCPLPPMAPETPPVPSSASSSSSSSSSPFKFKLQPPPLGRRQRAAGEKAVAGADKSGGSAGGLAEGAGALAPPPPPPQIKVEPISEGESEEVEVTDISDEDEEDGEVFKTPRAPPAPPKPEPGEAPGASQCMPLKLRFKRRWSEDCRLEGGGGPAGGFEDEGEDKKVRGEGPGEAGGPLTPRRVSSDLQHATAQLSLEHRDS
How it was run: as §1

ETV3L = target: T7, ETV3L (Homo sapiens, UniProt Q6ZN32 1-361)
T7 sequence: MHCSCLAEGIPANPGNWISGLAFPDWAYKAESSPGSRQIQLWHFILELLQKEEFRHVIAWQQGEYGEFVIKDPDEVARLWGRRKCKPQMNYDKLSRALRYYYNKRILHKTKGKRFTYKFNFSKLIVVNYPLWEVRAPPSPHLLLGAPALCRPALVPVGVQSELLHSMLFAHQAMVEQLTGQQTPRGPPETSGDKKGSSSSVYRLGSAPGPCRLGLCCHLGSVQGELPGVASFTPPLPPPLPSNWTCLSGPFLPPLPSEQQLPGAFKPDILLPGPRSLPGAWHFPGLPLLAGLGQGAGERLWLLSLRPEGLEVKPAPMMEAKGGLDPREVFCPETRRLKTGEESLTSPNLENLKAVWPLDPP
How it was run: as §1

ETS2 = target: T8, ETS2 (Homo sapiens, UniProt P15036 1-469)
T8 sequence: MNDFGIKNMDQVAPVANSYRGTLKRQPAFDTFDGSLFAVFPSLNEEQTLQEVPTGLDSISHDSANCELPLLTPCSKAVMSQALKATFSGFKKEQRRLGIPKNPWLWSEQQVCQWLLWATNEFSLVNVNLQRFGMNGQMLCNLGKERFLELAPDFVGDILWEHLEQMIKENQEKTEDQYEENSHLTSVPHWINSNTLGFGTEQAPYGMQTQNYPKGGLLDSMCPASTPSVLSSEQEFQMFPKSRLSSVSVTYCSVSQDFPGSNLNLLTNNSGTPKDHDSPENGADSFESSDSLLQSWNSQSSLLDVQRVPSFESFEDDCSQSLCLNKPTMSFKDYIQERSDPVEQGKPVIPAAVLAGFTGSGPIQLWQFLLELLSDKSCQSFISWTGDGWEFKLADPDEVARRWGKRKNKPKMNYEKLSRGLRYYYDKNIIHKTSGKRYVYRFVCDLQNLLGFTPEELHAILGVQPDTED
How it was run: as §1

SPDEF = target: T9, SPDEF (Homo sapiens, UniProt O95238 1-335)
T9 sequence: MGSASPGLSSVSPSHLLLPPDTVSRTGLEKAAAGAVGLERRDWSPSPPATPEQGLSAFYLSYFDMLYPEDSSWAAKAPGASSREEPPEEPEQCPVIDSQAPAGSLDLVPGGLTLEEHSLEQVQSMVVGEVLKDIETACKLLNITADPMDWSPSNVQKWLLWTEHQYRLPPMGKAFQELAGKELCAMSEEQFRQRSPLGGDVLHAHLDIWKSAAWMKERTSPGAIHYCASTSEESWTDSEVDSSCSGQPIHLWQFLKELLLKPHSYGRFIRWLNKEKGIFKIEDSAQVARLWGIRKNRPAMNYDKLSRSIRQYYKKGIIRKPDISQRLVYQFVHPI
How it was run: as §1

ETV7 = target: T10, ETV7 (Homo sapiens, UniProt Q9Y603 1-341)
T10 sequence: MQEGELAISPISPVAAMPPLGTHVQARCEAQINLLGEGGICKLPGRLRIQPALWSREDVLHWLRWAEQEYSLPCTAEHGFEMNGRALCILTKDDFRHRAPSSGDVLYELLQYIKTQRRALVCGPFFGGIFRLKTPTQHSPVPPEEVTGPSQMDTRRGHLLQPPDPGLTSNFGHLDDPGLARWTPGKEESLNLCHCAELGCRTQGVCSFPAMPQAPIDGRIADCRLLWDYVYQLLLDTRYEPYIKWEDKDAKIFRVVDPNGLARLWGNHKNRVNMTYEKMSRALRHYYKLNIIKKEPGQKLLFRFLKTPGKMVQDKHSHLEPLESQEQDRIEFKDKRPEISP
How it was run: as §1

ELF5 = target: T11, ELF5 (Homo sapiens, UniProt Q9UKW6-2 1-255)
T11 sequence: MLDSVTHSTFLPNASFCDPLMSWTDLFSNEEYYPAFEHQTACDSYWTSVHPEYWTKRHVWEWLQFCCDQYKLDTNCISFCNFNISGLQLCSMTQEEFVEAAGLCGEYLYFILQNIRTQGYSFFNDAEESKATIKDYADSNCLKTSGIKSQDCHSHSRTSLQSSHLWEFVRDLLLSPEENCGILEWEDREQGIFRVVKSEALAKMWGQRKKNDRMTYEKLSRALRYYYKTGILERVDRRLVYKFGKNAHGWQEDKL
How it was run: as §1

ETV6 = ETV6 (Homo sapiens, UniProt P41212 1-452)
How it was run: as §1

ETV3 = target: T12, ETV3 (Homo sapiens, UniProt P41162-2 1-143)
T12 sequence: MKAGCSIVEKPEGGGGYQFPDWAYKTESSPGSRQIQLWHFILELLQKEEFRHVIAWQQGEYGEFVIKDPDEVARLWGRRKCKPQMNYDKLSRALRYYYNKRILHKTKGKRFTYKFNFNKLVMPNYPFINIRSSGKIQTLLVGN
How it was run: as §1

ETV1 = ETV1 (Homo sapiens, UniProt P50549 1-477)
How it was run: as §1

Sequence of ELF4 (Q99607 whole entry): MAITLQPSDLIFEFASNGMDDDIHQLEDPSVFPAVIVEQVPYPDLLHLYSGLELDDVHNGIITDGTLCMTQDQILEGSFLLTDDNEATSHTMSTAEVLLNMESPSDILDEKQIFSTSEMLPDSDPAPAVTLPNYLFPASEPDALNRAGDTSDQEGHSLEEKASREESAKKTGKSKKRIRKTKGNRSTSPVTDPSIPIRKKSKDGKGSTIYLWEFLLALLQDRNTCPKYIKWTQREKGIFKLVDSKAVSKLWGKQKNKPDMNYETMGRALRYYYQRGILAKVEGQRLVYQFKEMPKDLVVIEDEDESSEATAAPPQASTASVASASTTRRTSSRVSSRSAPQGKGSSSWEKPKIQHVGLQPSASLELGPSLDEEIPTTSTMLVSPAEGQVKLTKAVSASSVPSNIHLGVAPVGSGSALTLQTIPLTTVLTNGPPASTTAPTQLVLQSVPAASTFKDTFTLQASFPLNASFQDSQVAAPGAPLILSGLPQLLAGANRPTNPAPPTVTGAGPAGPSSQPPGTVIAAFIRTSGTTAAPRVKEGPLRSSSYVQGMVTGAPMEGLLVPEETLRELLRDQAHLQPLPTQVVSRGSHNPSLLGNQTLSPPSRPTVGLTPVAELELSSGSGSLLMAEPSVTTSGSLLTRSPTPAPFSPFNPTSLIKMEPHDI
Sequence of ETV6 (P41212 whole entry): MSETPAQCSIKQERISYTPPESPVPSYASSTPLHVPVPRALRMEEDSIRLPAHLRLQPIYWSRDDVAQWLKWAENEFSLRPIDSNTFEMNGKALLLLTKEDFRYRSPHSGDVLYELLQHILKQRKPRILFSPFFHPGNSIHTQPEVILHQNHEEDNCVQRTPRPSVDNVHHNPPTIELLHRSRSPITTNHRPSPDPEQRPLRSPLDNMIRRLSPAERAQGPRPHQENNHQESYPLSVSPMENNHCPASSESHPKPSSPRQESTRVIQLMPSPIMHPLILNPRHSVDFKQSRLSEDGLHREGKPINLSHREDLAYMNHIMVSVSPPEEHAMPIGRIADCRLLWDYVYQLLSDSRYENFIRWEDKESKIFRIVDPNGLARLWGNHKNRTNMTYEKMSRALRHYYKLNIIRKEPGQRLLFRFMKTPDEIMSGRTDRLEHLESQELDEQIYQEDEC
Sequence of ETV5 (P41161 whole entry): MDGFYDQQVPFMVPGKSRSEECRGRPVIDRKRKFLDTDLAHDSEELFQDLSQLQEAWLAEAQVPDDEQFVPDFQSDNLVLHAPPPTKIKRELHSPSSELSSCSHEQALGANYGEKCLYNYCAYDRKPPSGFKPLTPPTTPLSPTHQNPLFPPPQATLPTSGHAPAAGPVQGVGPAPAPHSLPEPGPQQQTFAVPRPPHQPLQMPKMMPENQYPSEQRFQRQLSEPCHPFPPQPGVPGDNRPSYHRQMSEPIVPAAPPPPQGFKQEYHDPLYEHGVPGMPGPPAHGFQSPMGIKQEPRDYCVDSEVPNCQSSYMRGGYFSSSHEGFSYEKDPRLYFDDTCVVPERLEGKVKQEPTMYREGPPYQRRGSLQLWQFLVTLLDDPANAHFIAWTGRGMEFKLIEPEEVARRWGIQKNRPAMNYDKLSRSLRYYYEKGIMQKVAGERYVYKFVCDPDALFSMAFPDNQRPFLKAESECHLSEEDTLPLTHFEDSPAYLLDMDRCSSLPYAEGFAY
Sequence of ETV1 (P50549 whole entry): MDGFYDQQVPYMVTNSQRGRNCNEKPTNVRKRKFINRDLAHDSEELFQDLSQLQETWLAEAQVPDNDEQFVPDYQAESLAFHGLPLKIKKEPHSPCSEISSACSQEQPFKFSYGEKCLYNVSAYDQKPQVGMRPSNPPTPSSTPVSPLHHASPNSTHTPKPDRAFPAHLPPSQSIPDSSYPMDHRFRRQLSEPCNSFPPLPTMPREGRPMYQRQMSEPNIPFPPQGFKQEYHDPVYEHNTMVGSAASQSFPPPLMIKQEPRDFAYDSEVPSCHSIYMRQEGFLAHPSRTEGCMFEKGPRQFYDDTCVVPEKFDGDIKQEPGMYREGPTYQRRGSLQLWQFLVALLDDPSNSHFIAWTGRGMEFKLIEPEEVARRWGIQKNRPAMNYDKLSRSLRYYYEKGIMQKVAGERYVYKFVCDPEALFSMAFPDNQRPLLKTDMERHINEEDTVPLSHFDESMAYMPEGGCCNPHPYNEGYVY

| Sequence | binding signal (FEV) | binding signal (ETV5) | binding signal (SPIC) | binding signal (ELF4) | binding signal (ELK4) | binding signal (ETV2) | binding signal (ELF3) | binding signal (ERF) | binding signal (ETV3L) | binding signal (ETS2) | binding signal (SPDEF) | binding signal (ETV7) | binding signal (ELF5) | binding signal (ETV6) | binding signal (ETV3) | binding signal (ETV1) |
| --- | --- | --- | --- | --- | --- | --- | --- | --- | --- | --- | --- | --- | --- | --- | --- | --- |
| TGTGTT | 1.06 fold enrichment (6-mer frequency, TF over GST control) | 1.06 fold enrichment (6-mer frequency, TF over GST control) | 1.02 fold enrichment (6-mer frequency, TF over GST control) | 1.16 fold enrichment (6-mer frequency, TF over GST control) | 1.07 fold enrichment (6-mer frequency, TF over GST control) | 1.19 fold enrichment (6-mer frequency, TF over GST control) | 1.08 fold enrichment (6-mer frequency, TF over GST control) | 1.08 fold enrichment (6-mer frequency, TF over GST control) | 1.15 fold enrichment (6-mer frequency, TF over GST control) | 1.06 fold enrichment (6-mer frequency, TF over GST control) | 1.21 fold enrichment (6-mer frequency, TF over GST control) | 1.19 fold enrichment (6-mer frequency, TF over GST control) | 1.11 fold enrichment (6-mer frequency, TF over GST control) | 1.08 fold enrichment (6-mer frequency, TF over GST control) | – | – |
| ATGTAG | 1.02 fold enrichment (6-mer frequency, TF over GST control) | 1.08 fold enrichment (6-mer frequency, TF over GST control) | 1.09 fold enrichment (6-mer frequency, TF over GST control) | 1.1 fold enrichment (6-mer frequency, TF over GST control) | 1.15 fold enrichment (6-mer frequency, TF over GST control) | 1.03 fold enrichment (6-mer frequency, TF over GST control) | 1.06 fold enrichment (6-mer frequency, TF over GST control) | 1.14 fold enrichment (6-mer frequency, TF over GST control) | – | 1.08 fold enrichment (6-mer frequency, TF over GST control) | 1.09 fold enrichment (6-mer frequency, TF over GST control) | – | 1.04 fold enrichment (6-mer frequency, TF over GST control) | 1.02 fold enrichment (6-mer frequency, TF over GST control) | 1.08 fold enrichment (6-mer frequency, TF over GST control) | – |
| GCGCCT | 1.13 fold enrichment (6-mer frequency, TF over GST control) | 1.07 fold enrichment (6-mer frequency, TF over GST control) | 1 fold enrichment (6-mer frequency, TF over GST control) | 1.07 fold enrichment (6-mer frequency, TF over GST control) | 1.28 fold enrichment (6-mer frequency, TF over GST control) | 1.13 fold enrichment (6-mer frequency, TF over GST control) | 1.11 fold enrichment (6-mer frequency, TF over GST control) | 1.05 fold enrichment (6-mer frequency, TF over GST control) | 1.07 fold enrichment (6-mer frequency, TF over GST control) | 1.02 fold enrichment (6-mer frequency, TF over GST control) | – | 1.06 fold enrichment (6-mer frequency, TF over GST control) | 1.04 fold enrichment (6-mer frequency, TF over GST control) | 1.12 fold enrichment (6-mer frequency, TF over GST control) | 1.1 fold enrichment (6-mer frequency, TF over GST control) | 1.17 fold enrichment (6-mer frequency, TF over GST control) |
